# According to PubChem BioAssay AID651635 (National Center for Advancing Translational Sciences (NCATS), 2012):
# The campaign covered roughly 400,000 compounds. About 1,900 (0.47%) were called active. Not shown: some 14% with an inconclusive outcome. The call rests on the fitted dose curve; in most records, active means well fitted cell-killing curve with a large enough effect; inconclusive means small, poorly fitted or top-dose-only effect, or effect the other way; inactive means no such curve, though single readings can be large or run the other way. What follows is part of a selection rich in actives, with near analogues and random picks from the rest.
# Experiment: Viability Counterscreen for Primary qHTS for Inhibitors of ATXN expression; further: nearly all actives have a fitted effect of over 40% in size
# Details: S2 cells (HEK-293 line with an ATXN2-luciferase reporter) viability, CellTiter-Fluor protease fluorescence, 24 h; series mostly up to 56.7 µM; activity change, negative = cytotoxicity: at the top concentration
# Potency means the concentration at half of the fitted maximal effect.
Structure (SMILES),"activity change, negative = cytotoxicity",Potency
CO[C@H]1[C@@H](O)[C@H](N)[C@@H](O[C@H]2O[C@H]([C@H](C)N)CC[C@H]2N)[C@H](O)[C@@H]1N(C)C(=O)CN,6.53% (inactive),–
Cc1ccc(CN2CC(N3CCC(Cc4ccccc4)CC3)CS2(=O)=O)cc1 (stereo unspecified),-41.7% (inactive),–
Cc1cccc(CNC(=O)c2cnn(-c3nccc(-c4ccccc4F)n3)c2C2CC2)n1,-6.63% (inactive),–
Cc1ccc(S(=O)(=O)c2nc(-c3cccs3)oc2NCc2cccnc2)cc1,-13.9% (inactive),–
COc1ccccc1C1CN(Cc2ccccc2O)Cc2ccccc2O1 (stereo unspecified),-9.48% (inactive),–
CN1CCN(c2ccc(NC(=O)c3cc(Cl)c4c(c3)OCCO4)cc2)CC1,-8.04% (inactive),–
Cc1nc2nc(NCc3cccc(Br)c3)[nH]n2c(=O)c1Cc1ccccc1,-9.08% (inactive),–
O=C(CN1C(=O)COc2ccc(S(=O)(=O)N3CCCCCC3)cc21)N1CCN(c2cccc(C(F)(F)F)c2)CC1,11.2% (inactive),–
CCOC(=O)N1CCC(N2CCOc3ccc(CN4CCC(O)(c5cccnc5)CC4)cc3C2)CC1,-3.39% (inactive),–
CCC1(C2CCN(Cc3cccnc3)CC2)NC(=O)N(CC2COc3ccccc3O2)C1=O (stereo unspecified),-2.28% (inactive),–
O=c1c(CN2CCOc3ccc(CN4CCC(Oc5cccnc5)CC4)cc3C2)coc2ccccc12,–,28.2 µM (active)
NC(=O)NC(CC(=O)NNC(=O)c1ccccn1)c1ccc(Cl)cc1 (stereo unspecified),-27.3% (inactive),–
CO[C@H]1[C@H](NC(=O)C(C)C)c2ccccc2C12CCN(Cc1cnc(N(C)C)s1)CC2,-6.13% (inactive),–
CCc1nc2c(OCc3ccc(F)c(F)c3)cccn2c1N(C)C(=O)c1ccco1,-26% (inactive),–
CCc1nc2c(OCc3cccc(OC)c3)cccn2c1N(C)C(=O)C(C)C,-8.7% (inactive),–
NC(Cc1ccccc1)c1csc(Nc2cc(Oc3ccccc3)ncn2)n1 (stereo unspecified),–,31.6 µM (active)
Cc1cc(-c2ccnc(-n3ncc(C(=O)NCCc4ccncc4)c3C)n2)c(C)s1,-10.8% (inactive),–
Cc1ccc(-c2cnc(C(O)c3cc(Cl)cc(Cl)c3)[nH]2)cc1 (stereo unspecified),-36.4% (inactive),–
Cc1c(O)cc2c(c1C)O[C@](C)(CCC[C@H](C)CCC[C@H](C)CCCC(C)C)CC2,-6.32% (inactive),–
COc1ccc(C(N)c2csc(NC(=O)Nc3cccc(C(F)(F)F)c3)n2)cc1 (stereo unspecified),–,17.8 µM (active)
CC(C)C(=O)NC(C)c1nnc2n1CCN(Cc1cccc3ncccc13)CC2 (stereo unspecified),-8.05% (inactive),–
Cc1cc(C)c2oc(C(=O)Nc3ccc(S(=O)(=O)N4CCCCCC4)cc3)cc(=O)c2c1,-26.3% (inactive),–
CCc1noc(C)c1C(=O)NCCN1Cc2cc(OC)ccc2OC(CC)C1 (stereo unspecified),-3.48% (inactive),–

Structure (SMILES),"activity change, negative = cytotoxicity",Potency
O=C(CCl)Nc1cccc(CP(=O)(c2ccccc2)c2ccccc2)c1,–,14.1 µM (active)
CCOC(=O)c1c(-c2ccc(-c3ccccc3)cc2)csc1NC(=O)CCC(=O)O,-35.3% (inactive),–
Nc1ncnc2c1ncn2[C@@H]1O[C@H](CNC(=O)[C@H](N)Cc2cccnc2)[C@@H](O)[C@H]1O,-12% (inactive),–
Cc1cccc(N2CCN(c3ccc(NC(=O)/C=C\C(=O)O)cc3)CC2)c1,-26.1% (inactive),–
NCCCNC(=S)NCCCN(Cc1ccc(Cl)cc1)c1ccc(Br)cn1,–,35.5 µM (active)
CC(C)c1cccc(C(C)C)c1Nc1cn[nH]c1,-36.2% (inactive),–
Cc1nc2c(OCc3ccc(Cl)cc3Cl)cccn2c1N(C)CC1CC1,–,20 µM (active)
NC(=O)C1(Nc2ccccc2Cl)CCCC1,-14.6% (inactive),–
OC[C@@H]1CN(Cc2ccncc2)C[C@H](n2cnc3c(N4CCN(c5ccccc5)CC4)ncnc32)O1,-36% (inactive),–
CC1=Nn2c(nnc2-c2ccccc2)SC1,-25% (inactive),–
COC(=O)c1c(OCc2ccc(F)cc2)cc(=O)n2c1CCN(Cc1ccc3cccnc3c1)CC2,-11.1% (inactive),–
CN(C)CCNC(=O)c1cccc(-c2cnc3c(NC=O)cc(-c4cccc(C(F)(F)F)c4)cn23)c1,-0.0438% (inactive),–
CC1(C)OC(=O)C2=C(C[C@@H](C3CCCCC3)O[C@@H]2c2ccc(Cl)cc2)O1,-14.4% (inactive),–
C=C1C(=O)[C@]23C[C@H]1CCC2[C@@]1(C)C(C[C@@H]3O)[C@](C)(C(=O)O)CC[C@@H]1O (stereo partly specified),–,15.8 µM (active)
CCc1ccc2c(c1)C1(NN=C(c3ccccc3)S1)C(=O)N2 (stereo unspecified),–,3.16 µM (active)
CCCCC(=O)N(C)c1c(CC)nc2c(OCc3ccc(Cl)cc3Cl)cccn12,-11.9% (inactive),–
COc1cc(C)c(CN2CCc3nnc(C(C)NC(=O)c4cccnc4)n3CC2)cc1C (stereo unspecified),-8.61% (inactive),–
O=C(NCCOc1ccccc1)c1ccccc1F,-18.6% (inactive),–
Nc1cccc(OCCCCCOc2cccc(N)c2)c1,-35% (inactive),–
CCOP(=O)(OCC)C(Cc1ccccc1)N=C(c1ccccc1)c1ccccc1 (stereo unspecified),-21.5% (inactive),–
CCC(CO)Oc1cc(NC(=O)c2ccc(Cl)cc2)c2ncn(C(C)C)c2c1 (stereo unspecified),-15.2% (inactive),–
COc1cccc(CNc2nc3cc(-c4csc5ccccc45)sc3c(=O)n2C)c1,-21.8% (inactive),–
Cc1ccccc1-c1csc(C(O)c2cccc(Cl)c2)n1 (stereo unspecified),-18.9% (inactive),–
